Data published in PubChem BioAssay (NCATS).
Records with an inconclusive call do not appear. Unmarked numbers belong to inactive results. The call rests on the fitted dose curve; in most records, active means well fitted inhibition curve with a large enough effect; inconclusive means small, poorly fitted or top-dose-only effect; inactive means flat fitted curve, though single readings scatter.

Molecular target: Calcium and integrin-binding protein 1 (Homo sapiens) (UniProt Q99828)
Assay: Primary qHTS for Identification of Calcium Integrin Binding Protein 1 (CIB1) Competitor (AID 1508620);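 further: GST tagged CIB1 binding a fluorescein labelled alphaIIb integrin peptide tracer; top concentration of the series differs between compounds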
Conditions: CIB1-GST / FITC-alphaIIb peptide fluorescence polarization; series mostly up to 114 µM; activity change, negative = inhibition: at the top concentration
Summary of the method: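 CIB1-GST (1 uM final) and compound incubated 15 min at room temperature before adding FITC-alphaIIb peptide tracer (100 nM final). Competition for binding read by fluorescence polarization (ex 480, em 540) after another 15 min at room temperature.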
On the % scale 0 is the no-effect control and ±100 the full control effect.

Chain of Calcium and integrin-binding protein 1 (Homo sapiens) (Q99828 whole entry, looked up): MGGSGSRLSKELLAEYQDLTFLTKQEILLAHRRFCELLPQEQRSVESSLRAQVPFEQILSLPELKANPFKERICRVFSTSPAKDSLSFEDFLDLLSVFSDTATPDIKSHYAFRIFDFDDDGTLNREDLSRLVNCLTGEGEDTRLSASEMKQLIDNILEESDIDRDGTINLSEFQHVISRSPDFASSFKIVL

Row | SMILES | activity change, negative = inhibition
1 | CC(=O)c1c(O)cc(O[C@@H]2O[C@H](CO)[C@@H](O)[C@H](O)[C@H]2O)cc1O | -5.24% [at 57.7 µM]
2 | CC(C)(C)c1ccc(S(=O)(=O)Nc2ccc(Cl)cc2C(=O)c2cc[n+]([O-])cc2)cc1 | -5.23%
3 | O=C1C=CC2OC(c3ccccc3)C(O)C2O1 (stereo unspecified) | -8.79%
4 | CC1CC2OC3(OC2C(C)(C)O)C1C1(C)CCC24CC25CCC(O[C@@H]2OC[C@@H](O)[C@H](O)[C@H]2O)C(C)(C)C5CC=C4C1(C)C3O (stereo partly specified) | 1.42% [at 30.2 µM]
5 | CC1OC(OC2CCC3(C)C(CCC4(C)C3CC=C3C5CC(C)(C)CCC5(C(=O)OC5OC(CO)C(O)C(O)C5O)CCC34C(=O)O)C2(C)C)C(O)C(O)C1O (stereo unspecified) | 3.19% [at 30.2 µM]
6 | C[C@@]12C[C@]3(O)O[C@H](O1)[C@]1(COC(=O)c4ccccc4)[C@H]3C[C@@]12O[C@@H]1O[C@H](CO)[C@@H](O)[C@H](O)[C@H]1O | 0.0893% [at 57.7 µM]
7 | C=C(C(=O)OC)C1C(O)CC2(C)C(=O)CCC(O)(CO)C2C1O (stereo unspecified) | 3.21% [at 57.7 µM]
8 | Cc1ccc(C(=O)N(CCCN)C(c2nc3cc(Cl)ccc3c(=O)n2Cc2ccccc2)C(C)C)cc1 (stereo unspecified) | -5.05%
9 | CC(=O)OC1C(c2ccccc2)CCC(c2ccccc2)C1OC(C)=O (stereo unspecified) | 1.45% [at 57.7 µM]
10 | COC(=O)C[C@H]1C(C)(C)[C@H](OC(C)=O)C2CC3=C4CC(=O)O[C@@H](c5ccoc5)[C@]4(C)CCC3[C@@]1(C)C2=O (stereo partly specified) | -6.72% [at 57.7 µM]
11 | C/C=C(\C)C(=O)O[C@@H]1CC2[C@@H](CC=C3C[C@@H](O[C@H]4C[C@H](OC)[C@H](O[C@H]5C[C@H](OC)[C@H](O[C@@H]6O[C@H](C)[C@@H](O[C@H]7C[C@H](OC)[C@H](O[C@@H]8O[C@H](CO)[C@@H](O)[C@H](O)[C@H]8O)[C@@H](C)O7)[C@H](OC)[C@H]6O)[C@@H](C)O5)[C@@H](C)O4)CC[C@@]32C)[C@@]2(O)CC[C@H](C(C)=O)[C@@]12C (stereo partly specified) | 2.76% [at 12.4 µM]
